# About 960 (1.5%) of roughly 66,000 compounds showed an effect of 50% or more. What follows is part of a selection rich in strong results, with near analogues and random picks from the rest.
# Tested on: Trypanosoma brucei
# Test: Trypanosoma brucei 72 hour study
# Format: functional, organism-based
# Parameters: scale not given: in the data most compounds retested in dose-response had high values
smiles,measurement,setting,value
CCn1ncc2c1C(COC)N(C(=O)CCc1ccccc1)CC2.O=C(O)C(F)(F)F (stereo not given),Percent Effect,"30.3 µM, […]",-62.76%
COC[C@@]12CC[C@@H](N3CCOCC3)C[C@H]1CCN(c1ncccc1F)C2,Percent Effect,"30.3 µM, […]",8.261%
COC[C@@]12CC[C@@H](N3CCOCC3)C[C@H]1CCN(c1ncccc1C)C2,Percent Effect,"30.3 µM, […]",-4.564%
COC[C@@]12CC[C@@H](N3CCOCC3)C[C@H]1CCN(c1ncccc1Cl)C2,Percent Effect,"30 µM, 30.03 µM",81.93%
Cl.Cl.O=C(CN1CCN(CC(O)C2CC2)CC1)NCc1ccccc1 (stereo not given),Percent Effect,"30.3 µM, […]",-20.63%
Cn1ccc(CN2CCCC23CCN(Cc2cccc(F)c2)CC3)n1.O=C(O)C(F)(F)F.O=C(O)C(F)(F)F,Percent Effect,"30.3 µM, […]",-80.78%
CCc1cc(C(F)(F)F)c2c(C3CCN(C(=O)COC)CC3)noc2n1,Percent Effect,"30.3 µM, […]",11.66%
O=C(N[C@@H]1CN(CCc2ccc(F)cc2)C[C@H]1O)c1cscn1,Percent Effect,"30.3 µM, […]",8.587%
O=C(O)C(F)(F)F.O=C(O)C(F)(F)F.O=C(c1cccnc1)N1CCn2cc(CN3CCCC3)nc2C1,Percent Effect,"30.3 µM, […]",-57.28%
N#Cc1ccc(C(=O)NCCCNc2ccc(C(F)(F)F)cn2)cc1,Percent Effect,"30 µM, 30.03 µM",0.4176%
O=C(NCCCNc1ccc(C(F)(F)F)cn1)c1ccccc1,Percent Effect,10 µM,-30.72%
N#CC1(C(=O)NCCCNc2ccc(C(F)(F)F)cn2)CCCC1,Percent Effect,"30 µM, 30.03 µM",104.7%
CCCN1C(=O)[C@H]2CC[C@@H]1CN(S(=O)(=O)c1cccc(Cl)c1)C2,Percent Effect,"30.3 µM, […]",-12.81%
Cc1cccc(CN2CCc3onc(CO)c3C2)n1.O=C(O)C(F)(F)F,Percent Effect,"30.3 µM, […]",-52.13%
O=C(O)C(F)(F)F.O=C(O)C(F)(F)F.c1cncc(OCc2noc3c2CN(Cc2ccsc2)CC3)c1,Percent Effect,"30 µM, 30.03 µM",-15.24%
O=C(Nc1ccc(Cl)cc1)c1nn(C2CCS(=O)(=O)C2)c2c1CCCC2 (stereo not given),Percent Effect,"30 µM, 30.03 µM",-43.99%
O=C(Nc1cccc(Cl)c1)c1nn(C2CCS(=O)(=O)C2)c2c1CCCC2 (stereo not given),Percent Effect,"30 µM, 30.03 µM",73.39%
O=C(Nc1ccccc1)c1nn(C2CCS(=O)(=O)C2)c2c1CCCC2 (stereo not given),Percent Effect,"30 µM, 30.03 µM",23.09%
COCC(C)NCc1ccc2[nH]c(C)c(C)c2c1 (stereo not given),Percent Effect,"30 µM, 30.03 µM",2.897%
Cc1[nH]c2ccc(CNc3cc(C(N)=O)ccn3)cc2c1C,Percent Effect,"30 µM, 30.03 µM",60.58%
CSCC(C)NCc1ccc2[nH]c(C)c(C)c2c1 (stereo not given),Percent Effect,"30 µM, 30.03 µM",-11.75%
Cc1[nH]c2ccc(CNc3cc(C(=O)NC(C)C)ccn3)cc2c1C,Percent Effect,"30 µM, 30.03 µM",50.33%
COC(=O)C(C)NCc1ccc2[nH]c(C)c(C)c2c1 (stereo not given),Percent Effect,"30 µM, 30.03 µM",-35.15%
Cc1[nH]c2ccc(CNc3cc(C#N)ccn3)cc2c1C,Percent Effect,"30 µM, 30.03 µM",39.43%
NC[C@H]1CC[C@H](C(NC(=O)CC2CCCCC2)c2ccccn2)CC1 (stereo not given in full),Percent Effect,"30.3 µM, […]",-8.457%
COc1cnc(C2(O)CCN(C(=O)c3ccccn3)CC2)c(OC)n1,Percent Effect,"30.3 µM, […]",-9.61%
COc1c(CNCCNC(=O)c2cccc(C)c2)c(C)nn1C.Cl,Percent Effect,"30.3 µM, […]",0.1013%
O=C(NCC1CC1)[C@H]1C[C@@H]2CN(C(=O)NCc3ccccc3)C[C@H]1O2,Percent Effect,"30 µM, 30.03 µM",46.62%
COc1cccc(-c2n[nH]cc2CNC2CCN(C(C)C)CC2)c1.Cl,Percent Effect,"30 µM, 30.03 µM",-15.13%
COc1c(CNC2CCOc3ccccc32)c(C(C)C)nn1C (stereo not given),Percent Effect,"30 µM, 30.03 µM",25.19%
CC(C)c1nn(C)c(N(C)C)c1CNC1CCOc2ccccc21 (stereo not given),Percent Effect,"30 µM, 30.03 µM",-51.78%
CC(C)c1nn(C)c(Cl)c1CNC1CCOc2ccccc21.Cl (stereo not given),Percent Effect,"30 µM, 30.03 µM",55.88%
CN1CC(=O)N(c2cccc(F)c2)CC12CCN(CC1CCOCC1)C2.O=C(O)C(F)(F)F.O=C(O)C(F)(F)F (stereo not given),Percent Effect,"30 µM, 30.03 µM",9.991%
COc1ccc(C2=Nn3c(CN)nnc3-c3ccccc3C2)cc1,Percent Effect,"30 µM, 30.03 µM",2.28%
COc1ncccc1C(=O)N1CCCC(n2ccnc2C)C1 (stereo not given),Percent Effect,"30.3 µM, […]",-7.34%
CC(C)C(=O)NC1CCN(Cc2cccc3c2OCCO3)CC1,Percent Effect,"30 µM, 30.03 µM",-15.03%
Cc1ccoc1C(=O)NC1CCN(Cc2ccccc2C#N)CC1,Percent Effect,10 µM,15.78%
same,Percent Effect,"30.3 µM, […]",-0.9403%
Cc1ccoc1C(=O)NC1CCN(Cc2cccc3ccccc23)CC1,Percent Effect,10 µM,-9.27%
same,Percent Effect,"30.3 µM, […]",57.41%
Cc1ccc(C(=O)NC2CCN(Cc3cccc4c3OCCO4)CC2)s1,Percent Effect,10 µM,-2.683%
same,Percent Effect,"30.3 µM, […]",68.24%
O=C(NC1CCN(Cc2cccc3c2OCCO3)CC1)c1cccs1,Percent Effect,10 µM,10.83%
same,Percent Effect,"30.3 µM, […]",7.019%
Cc1ccoc1C(=O)NC1CCN(Cc2ccccc2F)CC1,Percent Effect,10 µM,-23.23%
same,Percent Effect,"30.3 µM, […]",4.829%
O=C(O)C(F)(F)F.O=C(c1ccc(F)cc1)N1CCC2(CCN(Cc3ccccn3)C2=O)C1 (stereo not given),Percent Effect,"30 µM, 30.03 µM",-50.24%
Cc1csc2ncc(-c3ccnc(N4CCC[C@H](C(N)=O)C4)n3)c(=O)n12,Percent Effect,"30.3 µM, […]",-8.345%
CCN(CC)Cc1cn2c(n1)CN(C1CCOC1)CC2.O=C(O)C(F)(F)F.O=C(O)C(F)(F)F (stereo not given),Percent Effect,"30.3 µM, […]",-56.79%
Cc1ccccc1C(N)c1ccncc1.Cl (stereo not given),Percent Effect,"30.3 µM, […]",-1.36%
CCOc1c(F)cccc1C(=O)N(c1cccnc1)C(C)C,Percent Effect,"30.3 µM, […]",99.6%
CCOc1c(F)cccc1C(=O)N(CC)C(C)c1cccnc1 (stereo not given),Percent Effect,"30.3 µM, […]",6.068%
CCOc1c(F)cccc1C(=O)N(CC)C(C)c1ccncc1 (stereo not given),Percent Effect,"30.3 µM, […]",3.975%
Cc1cc(C(=O)N2CCC3(CC2)C(=O)N(C)CCN3CC(C)C)c(C)o1.O=C(O)C(F)(F)F,Percent Effect,"30.3 µM, […]",2.031%
CCOC(=O)[C@]12CCCN(Cc3cccs3)C[C@H]1CN(C(C)C)C2.O=C(O)C(F)(F)F.O=C(O)C(F)(F)F,Percent Effect,"30.3 µM, […]",-11.59%
Cc1cc(=O)n2nc(Oc3ccc(C#N)cc3Cl)sc2n1,Percent Effect,"30 µM, 30.03 µM",98.96%
Cc1cc(=O)n2nc(Oc3cc(Cl)cc(Cl)c3)sc2n1,Percent Effect,"30 µM, 30.03 µM",-23.2%
Cc1cc(=O)n2nc(Oc3cccc(C(N)=O)c3)sc2n1,Percent Effect,"30 µM, 30.03 µM",-16.62%
Cc1cc(=O)n2nc(Oc3ccc(F)c(F)c3)sc2n1,Percent Effect,"30 µM, 30.03 µM",-14.16%
Cc1cc(=O)n2nc(Oc3ccc(Cl)c(C)c3)sc2n1,Percent Effect,"30 µM, 30.03 µM",-32.75%
Cc1cc(=O)n2nc(Oc3cccc(I)c3)sc2n1,Percent Effect,"30 µM, 30.03 µM",99.1%
CN1CCCCCC1C(=O)N1CCN(c2ccccc2C#N)CC1 (stereo not given),Percent Effect,"30 µM, 30.03 µM",14.65%
COc1ncccc1CNC(=O)NCc1ccco1,Percent Effect,10 µM,-3.742%
same,Percent Effect,"30.3 µM, […]",11.99%
Cc1ccc(CN2CC[C@H]3[C@H](CC(Cn4cccn4)N3C)C2)s1.O=C(O)C(F)(F)F.O=C(O)C(F)(F)F.O=C(O)C(F)(F)F (stereo not given in full),Percent Effect,"30.3 µM, […]",2.612%
